Experimental data from PubChem BioAssay (Tox21).
Results filed as inconclusive are left out. Active and inactive are the calls of the source. Unless noted, calls follow the shape of the dose curve; as a rule, active = well fitted curve in the direction sought with a large enough effect in the repeat runs; inconclusive = weak or mixed curves; inactive = no such curve, though single readings can be large; an effect the other way counts as inactive or inconclusive.

What was measured:
[1] = qHTS assay to identify small molecule agonists of H2AX (AID 1224845; active = well fitted activation curve with a large enough effect in the signal ratio in the repeat runs, not every such curve was filed as active; the % refers to the signal ratio)
Summary of the method: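 Phospho-H2AX Ser139 measured by HTRF (ex 320 nm; em 665 and 620 nm) after 24 hr antibody incubation. Compounds, 15 concentrations, 0.76% DMSO, were applied to CHO-K1 cells for 3hr at 37C before lysis.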

[2] = qHTS assay to identify small molecule agonists of the hypoxia (HIF-1) signaling pathway (AID 1224846; active = well fitted activation curve with a large enough effect in the signal ratio in the repeat runs, not every such curve was filed as active; the % refers to the signal ratio)
Summary of the method: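 Steps: seed ME-180 HRE-bla cells (2,000/well, 0.5% dialyzed FBS); incubate 5 hrs at 37C; pin-transfer compounds or DMSO; incubate 17 hrs; add LiveBLAzer B/G substrate CCF4-AM; measure reporter activation by FRET.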

[3] = qHTS assay to identify small molecule agonists of H2AX - cell viability counter screen (AID 1224847; calls by dose curve; also: top concentration of the series differs between compounds; nearly all actives have a fitted effect of over 30% in size)
Summary of the method: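 We seed wild-type CHO-K1 cells overnight, treat them for 3 hr at 37C with compounds in 15-concentration series, and quantify remaining viability by CellTiter-Glo luminescence.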

[4] = qHTS RealTime-Glo MT Cell Viability Assay in HepG2 cells - 24 hour (AID 1224867); also: nearly all actives have a fitted effect of over 50% in size
Summary of the method: (§1)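 HepG2 suspension premixed with RealTime-Glo reagents is plated at 600 cells per well and left 5 h at 37 C/5% CO2. Compounds in DMSO then go in, and bioluminescence reflecting viable cell number is recorded over 40 h.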

[5] = qHTS RealTime-Glo MT Cell Viability Assay in HEK293 cells - 32 hour (AID 1224868); also: top concentration of the series differs between compounds; nearly all actives have a fitted effect of over 50% in size
Summary of the method: (§2)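 Reads taken at 0, 8, 16, 24, 32 and 40 h from the same wells. HEK293 cells (600/well) carried RealTime-Glo reagents from seeding, with compound added after a 5 h settle at 37 C.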

[6] = A CellTox Green Cytotoxicity Assay to monitor cytotoxicity in HEK293 cells - 0 hour (AID 1224869); also: nearly all actives have a fitted effect of over 50% in size
Summary of the method: (§3)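 Cytotoxicity was tracked continuously in HEK293 cells by a DNA-binding dye excluded from viable cells. Compounds were transferred in DMSO 5 h after seeding; fluorescence was recorded at intervals up to 40 h.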

[7] = qHTS RealTime-Glo MT Cell Viability Assay in HepG2 cells - 40 hour (AID 1224870); also: nearly all actives have a fitted effect of over 50% in size
Summary of the method: (§4)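 Real-time viability: cells seeded at 600 per well together with NanoLuc and cell-permeant prosubstrate, compounds added after 5 h incubation. Luminescence tracked at 0, 8, 16, 24, 32 and 40 h of exposure.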

[8] = A CellTox Green Cytotoxicity Assay to monitor cytotoxicity in HEK293 cells - 40 hour (AID 1224871); also: nearly all actives have a fitted effect of over 45% in size
Summary of the method: as §3

[9] = qHTS RealTime-Glo MT Cell Viability Assay in HEK293 cells - 16 hour (AID 1224872)
Summary of the method: as §2

[10] = qHTS RealTime-Glo MT Cell Viability Assay in HepG2 cells - 8 hour (AID 1224873); also: nearly all actives have a fitted effect of over 55% in size
Summary of the method: as §4

[11] = qHTS RealTime-Glo MT Cell Viability Assay in HEK293 cells - 40 hour (AID 1224874); details: RealTime-Glo luminescence; max response: stronger effect = lower value; also: nearly all actives have a fitted effect of over 50% in size
Summary of the method: (§5)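 Nonlytic bioluminescent viability monitoring. HEK293 at 600 cells/well with reagent; 5 h settle; compound transfer by pintool; plates held at 37 C and read at set time points.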

[12] = A CellTox Green Cytotoxicity Assay to monitor cytotoxicity in HEK293 cells - 24 hour (AID 1224875); also: series mostly up to about 77 µM; nearly all actives have a fitted effect of over 45% in size
Summary of the method: as §3

[13] = A CellTox Green Cytotoxicity Assay to monitor cytotoxicity in HepG2 cells - 16 hour (AID 1224876); also: nearly all actives have a fitted effect of over 45% in size
Summary of the method: (§6)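 Real-time, homogeneous cytotoxicity readout: dead-cell DNA staining by CellTox Green in HepG2 monolayers, fluorescence measured at timed intervals up to 40 h of continuous compound exposure.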

[14] = qHTS RealTime-Glo MT Cell Viability Assay in HepG2 cells - 32 hour (AID 1224877); also: nearly all actives have a fitted effect of over 55% in size
Summary of the method: as §1

[15] = A CellTox Green Cytotoxicity Assay to monitor cytotoxicity in HepG2 cells - 24 hour (AID 1224878); also: nearly all actives have a fitted effect of over 45% in size
Summary of the method: as §6

[16] = A CellTox Green Cytotoxicity Assay to monitor cytotoxicity in HepG2 cells - 40 hour (AID 1224879); also: nearly all actives have a fitted effect of over 40% in size
Summary of the method: as §6

[17] = qHTS RealTime-Glo MT Cell Viability Assay in HEK293 cells - 0 hour (AID 1224880)
Summary of the method: as §5

[18] = A CellTox Green Cytotoxicity Assay to monitor cytotoxicity in HEK293 cells - 32 hour (AID 1224881); also: nearly all actives have a fitted effect of over 40% in size
Summary of the method: as §3
% is scaled to controls: 0 for no effect and ±100 for the full control effect.

CCCCCCC#N
inactive: Potency [1] | outcome [2] | Potency [3] | Potency [4] | Potency [5] | Potency [6] | Potency [7] | Potency [8] | Potency [9] | Potency [10] | max response [11] 1.28% | Potency [12] | Potency [13] | Potency [14] | Potency [15] | Potency [16] | Potency [17] | Potency [18]

ClCCCCBr
inactive: Potency [1] | outcome [2] | Potency [3] | Potency [4] | Potency [5] | Potency [6] | Potency [7] | Potency [8] | Potency [9] | Potency [10] | max response [11] -9.07% | Potency [12] | Potency [13] | Potency [14] | Potency [15] | Potency [16] | Potency [18]

COC(=O)C(Cl)C(=O)OC
inactive: Potency [1] | outcome [2] | Potency [3] | Potency [4] | Potency [5] | Potency [6] | Potency [7] | Potency [9] | Potency [10] | max response [11] -20.1% | Potency [12] | Potency [13] | Potency [14] | Potency [15] | Potency [16] | Potency [17] | Potency [18]

BrCCCCBr
inactive: Potency [1] | outcome [2] | Potency [3] | Potency [4] | Potency [5] | Potency [6] | Potency [7] | Potency [8] | Potency [9] | Potency [10] | max response [11] 17.9% | Potency [12] | Potency [13] | Potency [14] | Potency [15] | Potency [16] | Potency [17] | Potency [18]

O=[N+]([O-])c1ccccc1CCl
inactive: Potency [1] | outcome [2] | Potency [3] | Potency [4] | Potency [5] | Potency [6] | Potency [7] | Potency [8] | Potency [9] | Potency [10] | max response [11] 8.2% | Potency [12] | Potency [13] | Potency [14] | Potency [15] | Potency [16] | Potency [18]

O=S(=O)(Cl)c1ccccc1
inactive: Potency [1] | outcome [2] | Potency [3] | Potency [4] | Potency [5] | Potency [6] | Potency [7] | Potency [8] | Potency [9] | Potency [10] | max response [11] 11.8% | Potency [12] | Potency [13] | Potency [14] | Potency [15] | Potency [16] | Potency [17] | Potency [18]

C=CCOC(C)=O
inactive: Potency [1] | outcome [2] | Potency [3] | Potency [4] | Potency [5] | Potency [6] | Potency [7] | Potency [9] | Potency [10] | max response [11] -6.55% | Potency [12] | Potency [13] | Potency [14] | Potency [15] | Potency [16] | Potency [18]

O=C(O)c1ccccc1C(=O)Nc1cccc2ccccc12
inactive: Potency [1] | outcome [2] | Potency [3] | Potency [4] | Potency [5] | Potency [6] | Potency [7] | Potency [8] | Potency [9] | Potency [10] | max response [11] 18.5% | Potency [12] | Potency [13] | Potency [14] | Potency [15] | Potency [16] | Potency [17] | Potency [18]
